# Bioassay records deposited in PubChem BioAssay by National Center for Advancing Translational Sciences (NCATS).
# FBPA Giardia inh: Giardia lamblia aldolase inhibition | A8B2U2 | purified Giardia FBPA | Potency, µM (top dose mostly 59.6 µM), for inactives: top-dose activity, negative = inhibition, most hits filed as inhibitors | hit rate 0.71% among 290,000; note: % is set by controls: 0 for no effect and ±100 for the full control effect; nearly all actives have a fitted effect of over 55% in size
# Target sequence (A8B2U2 whole entry, looked up): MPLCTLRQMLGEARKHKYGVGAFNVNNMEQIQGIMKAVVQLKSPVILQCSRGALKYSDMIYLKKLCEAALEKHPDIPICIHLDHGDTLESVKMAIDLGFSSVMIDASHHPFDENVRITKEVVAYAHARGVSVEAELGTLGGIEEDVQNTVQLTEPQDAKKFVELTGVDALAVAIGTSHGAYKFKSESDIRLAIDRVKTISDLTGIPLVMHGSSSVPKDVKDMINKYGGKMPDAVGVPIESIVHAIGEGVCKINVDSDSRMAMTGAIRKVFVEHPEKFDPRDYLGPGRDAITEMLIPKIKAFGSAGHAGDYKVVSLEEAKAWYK
#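 Giardia FBPA (40 nM reagent) was preincubated 10 min at RT with compound (up to 57.5 uM final), then substrate plus GAPDH/TPI/NAD/arsenate coupling system with diaphorase/resazurin was added; resorufin fluorescence (525/598 nm) was read after 20 min.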
# AmpC inh detg: AmpC beta-lactamase inhibition with detergent present | P00811 | AmpC hydrolysis of nitrocefin, absorbance 480 nm, 0.01% Triton | Potency, µM (top dose mostly 114 µM), without a hit: top-dose activity change, negative = inhibition, most hits filed as inhibitors | hit rate 0.041% among 370,000 | AID 485294;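 note: 0% = no-compound wells and -100% = no-enzyme wells; nearly all actives have a fitted effect of over 25% in size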
# Target sequence (P00811 whole entry, looked up): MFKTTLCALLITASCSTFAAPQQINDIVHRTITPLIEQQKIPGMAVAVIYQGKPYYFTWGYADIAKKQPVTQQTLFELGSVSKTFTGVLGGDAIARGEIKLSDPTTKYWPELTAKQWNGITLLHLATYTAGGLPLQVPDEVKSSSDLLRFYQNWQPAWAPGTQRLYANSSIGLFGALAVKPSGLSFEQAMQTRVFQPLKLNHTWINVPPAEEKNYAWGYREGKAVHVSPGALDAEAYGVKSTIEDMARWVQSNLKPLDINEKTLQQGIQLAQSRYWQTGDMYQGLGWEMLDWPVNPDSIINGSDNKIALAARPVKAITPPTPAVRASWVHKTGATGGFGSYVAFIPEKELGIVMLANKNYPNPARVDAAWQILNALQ
#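 20 mM phosphate pH 7.0 + 0.01% (detergent screen) or 0.0001% Triton X-100; 5.3 nM AmpC reagent; cpd preinc 15 min RT; nitrocefin (800 uM stock) to start; A480 q20 s × 4 min; Activity was normalised to no-enzyme and no-compound control wells.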
# SARS PLpro yeast: inhibitors of SARS-CoV papain-like protease in yeast; AID 485353; S. cerevisiae expressing SARS-CoV PLpro, growth rescue; hit rate 0.19% among 330,000; Potency, µM (series often up to 32.9 µM), without a hit: at the top dose activity, positive = growth rescue, actives largely listed as activators; calls by dose curve; note: 0% is about no effect; nearly all actives have a fitted effect of over 55% in size
# AmpC no deterg: AmpC beta-lactamase inhibition without detergent; AmpC nitrocefin hydrolysis, absorbance 480 nm, 0.0001% Triton; Potency, µM (highest dose often 57.1 µM), for the others: at the highest dose activity change, negative = inhibition, most hits filed as inhibitors; hit rate 0.52% among 330,000;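 note: plate controls were no compound for no effect and no enzyme for full effect; nearly all actives have a fitted effect of over 20% in size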
#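 20 mM phosphate pH 7.0 + 0.01% (detergent screen) or 0.0001% Triton X-100; 5.3 nM AmpC reagent; cpd preinc 15 min RT; nitrocefin (800 uM stock) to start; A480 q20 s × 4 min; Activity was normalised to no-enzyme and no-compound control wells.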
# An asterisk follows results filed as active; ? = inconclusive; nt = no result given; [ ] = dose if it differs, or a comment. The list is not random: actives were taken first. Their share in the collection is about 1.1%. Unless noted, calls come from the whole dose curve; as a rule, active = well fitted curve in the direction sought with a large enough effect; inconclusive = small, poorly fitted or top-dose-only effect, or another doubt; inactive = no such curve, though single readings can be large; an effect the other way counts as inactive or inconclusive. Potency is the fitted concentration of half-maximal effect.
SMILES,FBPA Giardia inh,AmpC inh detg,SARS PLpro yeast,AmpC no deterg
Cc1cccc(CSc2cn(CC(=O)N3CCCC3)c3ccccc23)c1,nt,-4%,nt,nt
O=C1NC(=O)N(Cc2ccc(F)cc2)C(=O)/C1=C\c1ccc([N+](=O)[O-])s1,-29%,-6%,1%,11µM*
COc1ccc2cc(C#N)c(=O)oc2c1,2%,nt,nt,nt
Cc1c(C(=O)O)c(O)cc2c1C(=O)c1c(O)c([C@H]3O[C@H](CO)[C@@H](O)[C@H](O)[C@H]3O)c(O)c(O)c1C2=O,18µM*,nt,nt,nt
CS(=O)(=O)c1cccc(C(=O)Nc2cccc(-c3nc4ccccc4[nH]3)c2)c1,3%,-9%,-10%,18µM*
NS(=O)(=O)c1ccc(CCNC(=O)c2ccccc2OCc2ccc(F)cc2)cc1,6%,?,1%,11µM*
COc1ccc(-c2cc(C)nc3c(-c4ccc(OC)c(OC)c4)c(C)nn23)cc1,nt,0%,nt,nt
CCN(c1ccccc1)S(=O)(=O)c1ccc(Cl)c(NC(=O)COC(=O)c2cc(O)c3ccccc3c2O)c1,5µM*,-3%,-5%,4µM*
CNc1ccc(/C=C/C(=O)c2cccc3ccccc23)cc1[N+](=O)[O-],-7%,-16%,9%,28µM*
COc1ccc(C2Nc3ccccc3C(=O)N2O)cc1OC (configuration not stated),4%,2%,-1%,-12%
COc1ccc(OC)c(CC2C(=O)Nc3ccc(Br)cc32)c1 (configuration not stated),nt,14%,nt,nt
Cn1c(COc2ccc(Br)cc2)nnc1SC1CCc2ccccc2C1=O (configuration not stated),18µM*,-4%,-1%,-17%
COc1ccc(CCNC(=O)C(=O)NCC(c2cccs2)S(=O)(=O)c2cccs2)cc1 (configuration not stated),nt,2%,nt,nt
COc1ccc(OC)c(-c2csc(NC(=O)COC(=O)c3ccc(NC(=O)CC#N)cc3)n2)c1,nt,?,1%,25µM*
CCCn1nc2cc(C(=O)NC3CCc4ccccc43)ccc2c1OCC (configuration not stated),-2%,-1%,-7%,0.28µM*
COc1ccc(/C=C/C2=CC(C)(C)NC(=S)N2)cc1,7%,-6%,1%,8.9µM*
COc1cccc(NS(=O)(=O)c2ccc3[nH]cc(C(=O)NCCc4ccc(C)cc4)c(=O)c3c2)c1,nt,-13%,0%,6.3µM*
C/C=C(\C)C(=O)C[Si](C)(C)c1ccccc1,1%,nt,nt,nt
COc1ccc(C2CC(c3ccccc3C)n3nc(N)nc3N2)cc1 (configuration not stated),2%,-14%,4%,?
Cc1ccc(-c2cc(C(=O)Nc3ccc(S(=O)(=O)Nc4cc(C)on4)cc3)c3ccccc3n2)c(C)c1,4%,?,7%,10µM*
Cc1ccc(NC(=O)c2nnn(Cc3cccc(C(F)(F)F)c3)c2N)c(C)c1,nt,8%,nt,nt
O=C1c2ccccc2C(=O)N1CCCC[C@]12Cc3ccccc3C(O1)c1c(c3ccccc3oc1=O)O2,18%[12.9 µM],?,-5%[6.58 µM],2.8µM*
C[C@H]1C(=O)N(S(=O)(=O)c2ccccc2[N+](=O)[O-])[C@H]1c1ccc(-c2ccccc2)cc1,12%,nt,nt,nt
Cn1c(-c2ccc(F)cc2)cnc1NCc1ccc(F)cc1F,-25%,?,-5%,-19%
COc1cccc(C2CC(c3ccccc3C)n3nc(N)nc3N2)c1 (configuration not stated),2%,?,8%,2.8µM*
SMILES,FBPA Giardia inh,AmpC inh detg,SARS PLpro yeast,AmpC no deterg
COc1ccccc1Nc1nnc(SCc2nnc(-c3cc(OC)c(OC)c(OC)c3)o2)s1,1%,-15%,-10%,162%
CN(CC(=O)Nc1cccc(F)c1)C(=O)c1cc(-c2ccco2)nc2ccccc12,nt,-10%,1%,18µM*
COc1ncnc2c1NC1=C(S2)C(=NCCC(=O)O)CC(C)(C)C1,?,1%,-3%,-6%
O=C(O)CCCN1C(=O)/C(=C/c2ccc(-c3nc4ccccc4s3)o2)SC1=S,-22%,-6%,1%,-24%
O=C(O)COc1ccccc1,nt,-2%,-1%,-6%
CSc1ccc(CCNC(=O)c2ccc(-n3c(C)cc4c3CCCC4)cc2)cc1,nt,13%,nt,nt
Cc1ccc(OCC(=O)Nc2ccc(Cl)cc2C(=O)c2ccccc2)cc1,-2%,-2%,1%,-20%
O=C(NNS(=O)(=O)c1cccc(Cl)c1)c1cc(-c2ccc(F)cc2)nc2ccccc12,11%,-9%,0%,13µM*
N=C1/C(=C\c2ccc(-c3cccc(Cl)c3)o2)C(=O)N=C2SC=C(c3ccccc3)N12,?,-7%,8%,16µM*
Cn1nnnc1SCC(=O)N1c2ccccc2Sc2ccc(Cl)cc21,-4%,1%,-2%,1.3µM*
COc1cccc(CNC(=O)CSc2c3c(nc4ccc(Cl)cc24)CCCC3)c1OC,nt,6%,nt,nt
S=C(Nc1cccnc1)Nc1cccc2cnccc12,?,?,-5%,-13%
CCCCc1nc2c(c3c1C[C@H](C)OC3)CN(C(=O)c1ccco1)CC2,6%[12.9 µM],nt,nt,nt
Cc1ccc(Cl)cc1NC(=O)c1ccc(Cn2cc(Cl)cn2)cc1,-5%,-10%,-7%,11µM*
CC(=O)c1ccc(NC(=S)NC(NC(=O)c2ccco2)C(Cl)(Cl)Cl)cc1 (configuration not stated),-6%,2%,5%,13µM*
CC(C)c1cccc(C(C)C)c1NC(=O)COC(=O)c1ccc(OCC(=O)Nc2cccc(C(F)(F)F)c2)cc1,-1%,-4%,9%,-46%
O=C(NC(=S)Nc1ccc(-c2ccc(CO)o2)cc1)c1cccs1,-14%,8%,-2%,10µM*
CCCCCC/C=N/Nc1nnc(Cc2ccc(OC)c(OC)c2)c(=O)[nH]1,-14%,-7%,0%,-28%
CCn1c(SCC(=O)NC2CCCC2)nnc1-c1ccccn1,1%,3%,-1%,-22%
CCCCN(C(=O)CSc1nnc(-c2ccc(OC)cc2)n1C(C)C)c1c(N)n(Cc2ccccc2)c(=O)[nH]c1=O,8%,-16%,-11%,-1%
COc1ccccc1-c1cc(=O)c2cc(O)ccc2o1,0%,nt,nt,nt
O=c1c2c3c(sc2nc2n1CCCCC2)CCCCC3,-1%,?,5%,?
Cc1ccc(NS(=O)(=O)c2cc(C(=O)Nc3cccnc3)ccc2C)cc1,nt,6%,-5%,28µM*
CCC(CC)C(=O)NCCc1cc2c(OC)ccc(OC)c2[nH]c1=O,-6%,-1%,-1%,-20%
COc1cccc(C2CC(c3c(F)cccc3Cl)n3nc(N)nc3N2)c1 (configuration not stated),1%,5%,9%,0%
N#CCC(=O)Nc1ccc(C(=O)OCC(=O)Nc2cccc(C(F)(F)F)c2)cc1,-1%,?,-2%,16µM*
CC(C)Cn1c(C(C)NC(=O)Cc2ccccc2)nc2ccccc21 (configuration not stated),-1%,?,0%,1.6µM*
